# In PubChem BioAssay (EPA / NIEHS):
# Inconclusive results are not listed. Active and inactive are the calls of the source. How the source made its calls: active means hit-call score of the fitted dose curve at least 0.9, where 1 is the maximum; inconclusive means response in the unintended direction; inactive means score below 0.9.
# Target: Cellular tumor antigen p53 (Homo sapiens) (UniProt P04637)
# Assay: TOX21_p53_BLA_p4_ratio: Tox21 HCT-116 p53 Agonism Beta-lactamase Assay, Ratio, Phase 4 (AID 2283601)
# Text: TOX21_p53_BLA_p4 is a cell-based, single-readout assay that uses HCT116, a human intestinal cell line, […] in a 1536-well plate.TOX21_p53_BLA_p4_ratio is an assay readout measuring reporter gene via receptor activity and designed using inducible reporter (beta lactamase induction) detected with GAL4 b-lactamase reporter gene. The signal is derived from the ratio of cleaved (ch2) to uncleaved (ch1)reporter gene substrate used as the measure of target activity.Data from the assay component TOX21_p53_BLA_p4_ratio was analyzed into 1 assay endpoint. This assay endpoint, TOX21_p53_BLA_p4_ratio, was analyzed in the positive analysis fitting direction relative to DMSO as the negative control and baseline of activity. Using a type of inducible reporter, gain-of-signal activity can be used to understand changes in the reporter gene as they relate to the gene TP53. Furthermore, this assay endpoint can be referred to as a primary readout, because this assay has produced multiple assay endpoints where this ratio serves a reporter gene function to understand target activity. To generalize the intended target to other relatable targets, this assay endpoint is annotated to the DNA binding intended target family, where the subfamily is tumor suppressor.
# Thawing Method: Place 14 mL of pre-warmed thaw medium into a 15 mL of conical tub. Remove the vial of cells to be thawed from liquid nitrogen and thaw rapidly by placing at 37C in a water bath with gentle agitation for 1-2 minutes. Decontaminate the vial by wiping with 70% ethanol before opening in a biological safety cabinet. Transfer the vial contents drop-wise into 14 mL of thaw medium in a sterile 15-mL conical tub. Centrifuge cells at 900 rpm for 4 minutes and resuspend in thaw medium. Transfer contents to the T75 tissue culture flask containing Thaw Medium and place flask in a humidified 37C/5% CO2 incubator. Switch to growth medium at first passage.Propagation Method: Aspirate medium, rinse once in DPBS, add 0.25% Trypsin/EDTA and swirl to coat the cell evenly. Add an equal volume of Growth Medium to inactivate Trypsin after 2-3 minutes incubation at 37C. Centrifuge cells at 900 rpm for 4 minutes and resuspend in growth medium. Cell should be passage or fed at least twice a week.Assay Protocol: Harvest cells from culture in growth medium and resuspend in assay medium. 2.2 Dispense 4000 cells/5 uL/well into 1536-well black/clear bottom plates using a Multidrop dispenser. After the cells were incubated at 37C for 5 hours, 23 nL of compounds dissolved in DMSO were transferred to the assay plate by a PinTool resulting in a 217-fold dilution. Incubate the plates for 16 hours at 37C, 5% CO2. Add 1 uL of 6X LiveBLAzer FRET B/G (CCF4-AM) Substrate Mixture to each well using a BioRAPTR dispenser and incubate the plates at room temperature for 2 hours. Measure fluorescence intensity at 460 and 530 nm emission and 405 nm excitation by an Envision detector. Data is expressed as the ratio of 460nm/530nm emissions. Add 4 uL of Cell-titer Glo to each well using BioRAPTR and incubate the plates at room temperature for 2 hours. Measure fluorescence intensity by a VewLux plate reader.
# Chain of Cellular tumor antigen p53 (Homo sapiens) (P04637 whole entry, looked up): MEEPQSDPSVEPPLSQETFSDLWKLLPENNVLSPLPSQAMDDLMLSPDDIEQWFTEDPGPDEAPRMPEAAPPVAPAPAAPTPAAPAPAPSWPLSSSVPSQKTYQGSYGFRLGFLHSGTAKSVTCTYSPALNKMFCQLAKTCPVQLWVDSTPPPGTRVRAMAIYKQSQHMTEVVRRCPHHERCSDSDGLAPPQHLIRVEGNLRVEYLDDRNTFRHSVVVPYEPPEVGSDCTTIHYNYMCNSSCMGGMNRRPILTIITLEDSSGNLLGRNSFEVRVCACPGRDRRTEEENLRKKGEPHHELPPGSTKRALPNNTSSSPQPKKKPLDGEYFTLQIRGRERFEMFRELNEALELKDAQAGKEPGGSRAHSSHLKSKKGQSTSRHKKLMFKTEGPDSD
row,SMILES,outcome
1,CCC(=O)c1cccc(Cl)c1,inactive
2,Cc1cnc(C)c(C)n1,inactive
3,COc1cnc(NS(=O)(=O)c2ccc(N)cc2)nc1,inactive
4,C1=C\CC/C=C\CC/1,inactive
5,C[C@@H](c1ncncc1F)[C@](O)(Cn1cncn1)c1ccc(F)cc1F,inactive
6,O=C(O)/C=C/c1cnc[nH]1,inactive
7,CNC(=O)NC,inactive
8,COC(=O)c1cccc(Cl)c1,inactive
9,CCC(=O)Nc1ccc(O)cc1,inactive
10,CC(C)(C)NCC(O)COc1cccc2c1CCC(=O)N2 (stereo not given),inactive
11,O=C[O][Al]([O]C=O)[O]C=O,inactive
12,O=C(O)C(O)[C@H](O)[C@@H](O)[C@H](O)[C@H](O)CO (stereo not given in full),inactive
13,ClCCl,inactive
14,O=C(O)[C@H]1CN(C/C=C/P(=O)(O)O)CCN1,inactive
15,Cc1cccc(C(=O)O)c1[N+](=O)[O-],inactive
16,O=C(CS(=O)Cc1ccco1)NC/C=C\COc1cc(CN2CCCCC2)ccn1 (stereo not given),inactive
17,CCCN(CCC)C(=O)C(CCC(=O)O)NC(=O)c1ccccc1 (stereo not given),inactive
18,S=C=Nc1ccc(N=C=S)cc1,inactive
19,COc1ccc(CN(CCN(C)C)c2ncccn2)cc1,inactive
20,Cc1ccc(S(=O)(=O)NC(=O)NC2CCCC2)cc1,inactive

row,SMILES,outcome
1,CC(C)C(=O)OCC(C)(C)C(O)C(C)C (stereo not given),inactive
2,CCN1CCN(C(=O)N[C@@H](C(=O)N[C@@H]2C(=O)N3C(C(=O)O)=C(CSc4nnnn4C)CS[C@H]23)c2ccc(O)cc2)C(=O)C1=O,inactive
3,NS(=O)(=O)c1cc2c(cc1Cl)NC(Cc1ccccc1)NS2(=O)=O (stereo not given),inactive
4,O=C(O)c1cc2cc(Cc3cccnc3)ccc2o1,inactive
5,CN(C)CCC=C1c2ccccc2C=Cc2ccccc21,inactive
6,NC(=O)CC[C@@H]1NC(=O)[C@H](Cc2ccccc2)NC(=O)[C@H](Cc2ccc(O)cc2)NC(=O)[C@@H](N)CSSC[C@@H](C(=O)N2CCC[C@H]2C(=O)N[C@@H](CCCN=C(N)N)C(=O)NCC(N)=O)NC(=O)[C@H](CC(N)=O)NC1=O,inactive
7,NCC1CCC(C(=O)Oc2ccc(CCC(=O)O)cc2)CC1 (stereo not given),inactive
8,O=Cc1ccc(C(=O)O)cc1,inactive
9,Cn1c(N)nc2nc[nH]c2c1=O,inactive
10,C[Se]CC[C@H](N)C(=O)O,inactive
11,c1ccc2nccnc2c1,inactive
12,Brc1cc2ccccc2c2ccccc12,inactive
13,CC(=O)Oc1cc(C(C)C)c(OCCN(C)C)cc1C,inactive
14,O=C1CCCc2ccccc21,inactive
15,O=C(c1ccc(Cl)cc1)c1ccc(Cl)cc1,inactive
16,C[C@H]1c2cccc(O)c2C(O)=C2C(=O)[C@]3(O)C(O)=C(C(N)=O)C(=O)[C@@H](N(C)C)[C@@H]3[C@@H](O)[C@@H]21,inactive
17,CCc1ccc(C(=O)C(C)CN2CCCCC2)cc1 (stereo not given),inactive
18,CC(C)NCC(O)COc1ccccc1-n1cccc1 (stereo not given),inactive
19,COc1ccc2c(c1)N(C[C@H](C)CN(C)C)c1ccccc1S2,inactive
20,C=CC(=O)OCC1CCCO1 (stereo not given),inactive
